Screening results: PubChem BioAssay, several laboratories
A selection: hits, their analogues and other compounds. The true share with any hit is near 5.4%.
GAA850 FXN act: FXN promoter activators, primary screen, cell-based, luciferase luminescence, HEK293 lucGAA850. HEK293 lucGAA850 FXN promoter luciferase reporter, 24 h; percent of 10 µM SAHA response. activation, % at 6 µM. hit rate 0.56% among 360,000;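 active = activation above the average of all compounds screened plus 3 SD, cutoff fixed separately per campaign, cut at about 7.5% in these data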
DAX1 inh: DAX1 (NR0B1) inhibitors, primary screen, cell-based, HEK293, Gal4-DAX1, luciferase luminescence. AID 504766, 2011. hit rate 0.99% among 340,000. HEK293 Gal4-DAX1 luciferase reporter. Nuclear receptor subfamily 0 group B member 1 (Homo sapiens), P51843. inhibition, % at 6.75 µM;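 active = inhibition above the mean over all tested compounds plus 3 SD, cut at about 4.2% in these data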;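 also: inhibition shows as a rise in luminescence from relieved DAX1 repression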
HSF1 inh: HSF1 inhibitors in luciferase reporter cells, primary screen, cell-based, NIH3T3, luminescence; hit rate 0.77% among 300,000; AID 2098, 2009; NIH3T3-HGL HSE-luciferase, MG132-induced, luminescence 8 h; stronger effect = lower value; activity change, negative = inhibition, % at 7.5 µM (by protocol);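 active = more than half of replicate wells show activity change below -50%, luminescence cut by over half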;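 also: luciferase reports HSF-1 transcriptional activity via heat shock element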
AHR activator: AHR activators, primary screen, cell-based, luminescence, luciferase reporter, human. Aryl hydrocarbon receptor (Homo sapiens), P35869. AHR-responsive luciferase reporter cells. activation, % at 5 µM. hit rate 2.5% among 320,000; in the data active = activation above about 47%
Target sequence (P35869 whole entry, looked up): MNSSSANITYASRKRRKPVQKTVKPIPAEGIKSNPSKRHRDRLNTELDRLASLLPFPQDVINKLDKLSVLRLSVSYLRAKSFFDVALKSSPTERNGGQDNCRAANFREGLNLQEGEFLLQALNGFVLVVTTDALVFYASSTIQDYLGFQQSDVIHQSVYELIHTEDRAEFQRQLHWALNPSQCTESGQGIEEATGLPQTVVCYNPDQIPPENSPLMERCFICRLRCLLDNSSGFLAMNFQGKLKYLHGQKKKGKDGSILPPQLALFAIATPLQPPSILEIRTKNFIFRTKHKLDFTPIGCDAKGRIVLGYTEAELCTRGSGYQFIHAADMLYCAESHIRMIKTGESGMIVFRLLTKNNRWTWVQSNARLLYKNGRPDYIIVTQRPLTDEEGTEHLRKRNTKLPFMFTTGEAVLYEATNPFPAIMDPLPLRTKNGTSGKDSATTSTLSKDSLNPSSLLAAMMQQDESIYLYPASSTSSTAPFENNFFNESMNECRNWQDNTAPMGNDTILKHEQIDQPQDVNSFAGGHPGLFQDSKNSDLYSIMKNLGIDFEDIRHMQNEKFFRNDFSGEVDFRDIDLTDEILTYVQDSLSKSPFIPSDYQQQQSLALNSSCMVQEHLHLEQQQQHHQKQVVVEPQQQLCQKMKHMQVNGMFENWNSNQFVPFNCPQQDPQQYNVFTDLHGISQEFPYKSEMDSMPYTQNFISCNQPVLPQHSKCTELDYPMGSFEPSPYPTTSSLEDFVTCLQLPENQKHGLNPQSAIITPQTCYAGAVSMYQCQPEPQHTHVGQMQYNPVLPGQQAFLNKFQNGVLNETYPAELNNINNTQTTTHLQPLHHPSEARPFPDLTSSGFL
HSF1 activator: HSF-1 activators, primary screen, NIH3T3-HGL cells, MG132 stress, luminescence, single point. hit rate 1.7% among 300,000. AID 504408, 2011. activation, % at 9 µM. NIH3T3-HGL HSF-1 luciferase reporter, 8 h; 100% = twice DMSO control signal;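 active = mean replicate activation of at least 50% with a set share of replicates each reaching 50%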
Large screens that a line does not name were inactive.

COc1cc(OC)nc(Nc2nc(C(N)Cc3ccc(F)cc3)cs2)n1 (stereo not given)	none (no result: DAX1 inh, HSF1 inh, AHR activator, HSF1 activator)
O=C(CCC1CCN(C(=O)c2ccccc2Cl)CC1)NCc1ccc(F)cc1	none
CCCCCn1c(N2CCN(c3cccc(Cl)c3)CC2)nc2c1c(=O)[nH]c(=O)n2C	HSF1 activator 111
Cc1[nH][nH]c(=O)c1C=NCc1cccs1	HSF1 activator 68.9
Cc1ccc(C(=O)Nn2cnc3scc(-c4cccs4)c3c2=O)c(O)c1	AHR activator 60
Cc1ccc(-n2ncc3c(NCCCn4ccnc4)ncnc32)c(C)c1	none
FC(F)(F)c1cnc(Sc2nnc(-c3cccs3)n2CC2CCCO2)c(Cl)c1 (stereo not given)	none
CCCOc1ccccc1NC(=O)c1ccc([N+](=O)[O-])cc1	AHR activator 64
O=C(c1ccc([N+](=O)[O-])o1)N1CCN(c2nc3c(F)cc(F)cc3s2)CC1	HSF1 activator 71
Nn1c(-c2cccc(Br)c2)n[nH]c1=S	HSF1 inh -54
Cc1cccc(/C=C/C(=O)c2ccc(NC3=NCCCS3)cc2)c1	HSF1 activator 74
O=C(NCC(c1ccco1)N1CCc2ccccc21)C(=O)Nc1ccc(F)cc1F (stereo not given)	none
O=S(=O)(Nc1ccc2c(c1)nc1n2CCN(Cc2ccccc2)C1)c1ccc(Cl)cc1	HSF1 activator 67
COc1ccc(NC(=S)NNC(=O)c2cccnc2)cc1OC	none
O=C(c1ccc(Cl)cc1)N1CCN(c2ccc(F)cc2)CC1	AHR activator 58
S=C(N=Nc1ccccc1)NNc1ccccc1	AHR activator 53
CC(C)NC(=S)N1CCN(S(=O)(=O)c2cccc(C(F)(F)F)c2)CC1	none
O=[N+]([O-])c1cc(/C=N/Nc2nc3ccccc3[nH]2)c(O)cc1O	HSF1 activator 305 (no result: GAA850 FXN act, DAX1 inh)
c1coc(-c2nnc(SCc3nc4ccccc4[nH]3)o2)c1	AHR activator 49
Cc1ccc(O)c(NC(=O)c2cc(C)no2)c1	HSF1 activator 100
OCC[C@H]1C[C@@H](O)[C@H](O)[C@]2(Cc3ccccc3CO2)O1	none (no result: HSF1 inh, HSF1 activator)
C=CCOC(=O)C1=C(C)NC(=O)NC1c1ccc2c(c1)OCO2 (stereo not given)	none
Cc1ccc(NC(=O)OCC(F)(F)C(F)F)cc1NC(=O)OCC(F)(F)C(F)F	AHR activator 55
Cc1ccc(O)c(NC(=O)CSc2n[nH]c(-c3ccccc3)n2)c1	HSF1 activator 109
COc1cccc(C2C(C(N)=O)=C(C)Nc3nc(-c4cccc(Cl)c4)nn32)c1 (stereo not given)	HSF1 activator 99
Cc1ccc(NC(=O)COC(=O)c2ccc3c(c2)OCO3)cc1S(=O)(=O)N1CCCCC1	HSF1 activator 56
NC(N)=N/N=C/c1cc([N+](=O)[O-])ccc1O	none
CC(C)c1ccc(/C=C(/C#N)c2nnc(NC(=O)c3ccccc3)s2)cc1	none
Cc1ccc(N2N=C(c3ccc(F)cc3)CC2c2ccco2)cc1 (stereo not given)	DAX1 inh 5.1
C=CCn1c(-c2cc(-c3ccccc3)sc2N)n[nH]c1=S	HSF1 activator 174 (no result: DAX1 inh)
COc1ccc(-c2cc(C(=O)Nc3ccc(C(N)=O)cc3)c3ccccc3n2)cc1OC	AHR activator 52
COc1ccccc1CNC(=O)c1oc2ccccc2c1C	none
Fc1ccc(/C=N/Nc2nc3ccccc3[nH]2)cc1F	AHR activator 49, HSF1 activator 95
CCNC(=O)c1ccc(CSc2ccc(Cl)cc2)cc1	none
O=C(Nc1ccccc1F)c1ccc2nc(N3C(=O)CCC3=O)sc2c1	DAX1 inh 7.1
CCc1nc(SCC(=O)N2CCCCC2)c2c(=O)n(C)c(=O)n(C)c2n1	none
CN1CCN(c2nc(-c3ccc(C(C)(C)C)cc3)nc3ccccc23)CC1	HSF1 inh -80
CCOC(=O)CCc1c(C)nc2cc(-c3ccc(F)cc3)[nH]n2c1=O	none
COc1ccc(NC(=O)C(CC(=O)O)Cc2ccc(C)cc2)cc1 (stereo not given)	none
CCCCNC(=O)CSc1nc2ccsc2c(=O)n1CCCC(=O)NCCc1ccc(S(N)(=O)=O)cc1	DAX1 inh 6.1
S=C(NCCCn1ccnc1)Nc1cccc(Cl)c1	AHR activator 49.1
Cc1c(C(=O)c2ccccc2)oc2ccc3ccccc3c12	DAX1 inh 6.6
O=C(NCc1ccccc1Cl)c1cc2ccccc2oc1=O	none
O=[N+]([O-])c1ccc(/C=C/c2ccc3cccc([N+](=O)[O-])c3n2)cc1	AHR activator 105.9
CS(=O)(=O)c1ccc(Cl)c(NC(=O)CCN2C(=O)NC3(CCCC3)C2=O)c1	none (no result: HSF1 inh, HSF1 activator)
O=C(Cn1cnc2c(NCc3ccccc3)ncnc21)NCCCN1CCCC1=O	none (no result: HSF1 inh, AHR activator, HSF1 activator)
O=C(Nc1ccc(C(O)c2ccccc2)cc1)[C@@H]1O[C@H](CO)[C@@H](O)[C@H]1O (stereo not given in full)	none (no result: DAX1 inh, HSF1 inh, AHR activator, HSF1 activator)
CC(C)(C)c1nc(SCC(=O)c2ccccc2)c2ccccc2n1	none
CC(NC(=O)c1ccco1)c1nc(-c2ccccc2)no1 (stereo not given)	none
O=C(N/N=C/c1ccccn1)c1cc(-c2ccc(Cl)cc2)nc2ccccc12	AHR activator 50, HSF1 activator 147
CC1Sc2ccc(S(=O)(=O)CCC(=O)NC3CCCC(C)C3C)cc2NC1=O (stereo not given)	none
Cc1nc(Nc2ccc(F)cc2)nc(Nc2ccc(F)cc2)c1[N+](=O)[O-]	DAX1 inh 4.7
COc1ccc(C2N3CC4(C)CN2CC(C)(C3)C4=O)cc1OC (stereo not given)	DAX1 inh 5.2
CCCc1cc(=O)[nH]c(SC/C=C/c2ccccc2)n1	none (no result: DAX1 inh)
Cn1c(SCc2nc3ccccc3c(=O)[nH]2)nc2ccccc21	AHR activator 61
Cc1ccccc1NC(=O)c1ccc(Cl)c(NC(=O)c2cccnc2)c1	none (no result: GAA850 FXN act, DAX1 inh)
Oc1ccc(O)c(C=NNC(=S)NC2CC3CC2C2C=CCC32)c1 (stereo not given)	none (no result: HSF1 inh, AHR activator, HSF1 activator)
CCc1ccccc1NC(=O)c1sc2nc(C)cc(C)c2c1N	AHR activator 67
CN(C(=O)c1nn(C)c2c1CSc1ccccc1-2)c1ccccc1Cl	none
c1ccc(Nc2nc3ccccc3[nH]2)nc1	HSF1 activator 62
CCc1cc(-c2nnn(-c3cc(C(C)C)ccc3C)c2CC)ccc1-c1cn(CCc2c[nH]c3ccccc23)nn1	none (no result: HSF1 inh, AHR activator, HSF1 activator)
Cc1ccc(-c2cc(N)n(Cc3ccc(Cl)cc3)n2)cc1	AHR activator 55.8
Oc1ccc(/C=N/n2cc(-c3ccccc3)[nH]c2=S)cc1	AHR activator 64.2
NS(=O)(=O)c1ccc(CCNC(=O)C(c2ccccc2)c2ccccc2)cc1	none
O=C(OCn1ncc(Br)c(Br)c1=O)c1ccccc1Cl	HSF1 inh -74
